# Experimental data taken from paper PMC7862700, “An all-to-all approach to the identification of sequence-specific readers for epigenetic DNA modifications on cytosine”.
# Columns and labels:
# Test in all cases: DAPPL (digital affinity profiling via proximity ligation, sequencing); 10 mM Tris-HCl pH 7.5, 50 mM NaCl, 1 mM DTT, 4% glycerol, room temperature, 30 min; GST-TFs on glutathione beads, 16-mer random dsDNA library, 0.1% formaldehyde crosslink after washing; high values mean tight binding
# FEV = biological target: T1, FEV (Homo sapiens, UniProt Q99581 1-238); conditions: protein: recombinant; tags: N-terminal GST; dsDNA, one strand shown
# T1 sequence: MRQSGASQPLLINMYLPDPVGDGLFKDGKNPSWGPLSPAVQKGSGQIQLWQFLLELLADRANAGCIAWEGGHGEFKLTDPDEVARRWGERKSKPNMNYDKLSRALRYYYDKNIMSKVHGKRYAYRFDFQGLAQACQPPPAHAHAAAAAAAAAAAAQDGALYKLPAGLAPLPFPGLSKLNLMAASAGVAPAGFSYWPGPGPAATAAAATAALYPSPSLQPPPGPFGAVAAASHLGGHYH
# How it was run: (§1)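 Each value of binding signal is a hexamer's read frequency for a factor divided by the same hexamer's frequency in the tag-only sample. Barcoded, bead-captured GST fusions of human transcription factors made in yeast were pooled with that sample and incubated with 200 nmole of a random double-stranded 16-mer DNA library in Tris/NaCl/DTT/glycerol buffer at room temperature for 30 min. Washing, 0.1% formaldehyde crosslinking, proximity ligation, PCR and Illumina NextSeq500 sequencing followed.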
# ETV5 = ETV5 (Homo sapiens, UniProt P41161 1-510); conditions: protein: recombinant; tags: N-terminal GST; dsDNA, one strand shown
# How it was run: as §1
# HSF1 = HSF1 (Homo sapiens, UniProt Q00613 1-529); conditions: protein: recombinant; tags: N-terminal GST; chain copies: 3; dsDNA, one strand shown
# How it was run: as §1
# SPIC = biological target: T2, SPIC (Homo sapiens, UniProt Q8N5J4 1-248); conditions: protein: recombinant; tags: N-terminal GST; dsDNA, one strand shown
# T2 sequence: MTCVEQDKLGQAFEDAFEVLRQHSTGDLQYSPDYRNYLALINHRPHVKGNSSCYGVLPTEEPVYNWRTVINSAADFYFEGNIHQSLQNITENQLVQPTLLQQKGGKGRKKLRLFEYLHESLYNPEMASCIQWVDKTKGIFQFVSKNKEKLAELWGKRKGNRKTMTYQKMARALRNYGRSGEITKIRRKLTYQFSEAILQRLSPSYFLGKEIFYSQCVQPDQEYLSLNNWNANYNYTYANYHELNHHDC
# How it was run: as §1
# ELF4 = ELF4 (Homo sapiens, UniProt Q99607 1-663); conditions: protein: recombinant; tags: N-terminal GST; dsDNA, one strand shown
# How it was run: as §1
# ELK4 = biological target: T3, ELK4 (Homo sapiens, UniProt P28324-2 1-405); conditions: protein: recombinant; tags: N-terminal GST; dsDNA, one strand shown
# T3 sequence: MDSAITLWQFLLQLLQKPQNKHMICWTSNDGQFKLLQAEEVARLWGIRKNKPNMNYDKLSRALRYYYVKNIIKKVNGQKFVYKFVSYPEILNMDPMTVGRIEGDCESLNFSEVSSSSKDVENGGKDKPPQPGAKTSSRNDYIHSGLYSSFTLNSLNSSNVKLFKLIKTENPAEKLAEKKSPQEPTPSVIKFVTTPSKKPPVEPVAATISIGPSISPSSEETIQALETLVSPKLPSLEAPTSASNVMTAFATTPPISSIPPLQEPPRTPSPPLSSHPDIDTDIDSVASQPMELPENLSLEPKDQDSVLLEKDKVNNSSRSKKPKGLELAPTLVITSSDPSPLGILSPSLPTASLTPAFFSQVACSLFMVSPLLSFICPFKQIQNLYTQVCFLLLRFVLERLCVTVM
# How it was run: as §1
# ETV2 = biological target: T4, ETV2 (Homo sapiens, UniProt O00321 1-342); conditions: protein: recombinant; tags: N-terminal GST; dsDNA, one strand shown
# T4 sequence: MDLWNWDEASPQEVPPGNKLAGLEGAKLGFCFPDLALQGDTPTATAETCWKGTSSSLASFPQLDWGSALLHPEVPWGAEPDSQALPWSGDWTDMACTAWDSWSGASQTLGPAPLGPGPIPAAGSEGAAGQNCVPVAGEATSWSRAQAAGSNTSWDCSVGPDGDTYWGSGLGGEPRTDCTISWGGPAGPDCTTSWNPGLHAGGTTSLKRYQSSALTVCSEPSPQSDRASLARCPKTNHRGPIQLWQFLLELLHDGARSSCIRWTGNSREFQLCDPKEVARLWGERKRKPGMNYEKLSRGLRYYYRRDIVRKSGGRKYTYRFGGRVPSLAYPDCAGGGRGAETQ
# How it was run: as §1
# ELF3 = biological target: T5, ELF3 (Homo sapiens, UniProt P78545 1-371); conditions: protein: recombinant; tags: N-terminal GST; dsDNA, one strand shown
# T5 sequence: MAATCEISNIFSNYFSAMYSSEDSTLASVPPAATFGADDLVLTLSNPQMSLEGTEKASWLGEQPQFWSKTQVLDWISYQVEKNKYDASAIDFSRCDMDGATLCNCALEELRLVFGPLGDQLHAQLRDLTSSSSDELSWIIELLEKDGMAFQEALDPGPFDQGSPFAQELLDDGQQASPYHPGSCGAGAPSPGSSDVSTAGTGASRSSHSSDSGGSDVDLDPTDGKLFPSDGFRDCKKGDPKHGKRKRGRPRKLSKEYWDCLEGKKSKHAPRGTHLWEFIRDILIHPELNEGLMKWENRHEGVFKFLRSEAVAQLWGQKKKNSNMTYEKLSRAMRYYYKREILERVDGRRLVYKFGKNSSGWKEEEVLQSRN
# How it was run: as §1
# CRX = CRX (Homo sapiens, UniProt O43186 1-299); conditions: protein: recombinant; tags: N-terminal GST; dsDNA, one strand shown
# How it was run: as §1
# ETV1 = ETV1 (Homo sapiens, UniProt P50549 1-477); conditions: protein: recombinant; tags: N-terminal GST; dsDNA, one strand shown
# How it was run: as §1
# ERF = biological target: T6, ERF (Homo sapiens, UniProt P50548 1-548); conditions: protein: recombinant; tags: N-terminal GST; dsDNA, one strand shown
# T6 sequence: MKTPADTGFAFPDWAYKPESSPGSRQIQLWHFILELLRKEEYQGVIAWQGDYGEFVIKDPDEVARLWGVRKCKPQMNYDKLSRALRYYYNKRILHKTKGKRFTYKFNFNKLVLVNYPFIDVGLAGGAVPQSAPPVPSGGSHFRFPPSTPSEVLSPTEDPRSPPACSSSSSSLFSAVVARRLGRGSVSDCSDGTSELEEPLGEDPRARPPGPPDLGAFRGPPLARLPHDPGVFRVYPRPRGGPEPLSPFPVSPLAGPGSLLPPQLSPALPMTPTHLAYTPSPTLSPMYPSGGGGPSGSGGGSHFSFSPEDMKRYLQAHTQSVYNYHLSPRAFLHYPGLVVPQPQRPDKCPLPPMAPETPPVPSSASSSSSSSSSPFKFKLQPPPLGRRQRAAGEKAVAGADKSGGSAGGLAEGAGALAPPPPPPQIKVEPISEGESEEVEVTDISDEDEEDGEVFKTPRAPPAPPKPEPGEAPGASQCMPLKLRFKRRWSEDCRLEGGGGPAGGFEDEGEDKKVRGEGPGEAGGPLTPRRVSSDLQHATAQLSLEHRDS
# How it was run: as §1
# ETV3L = biological target: T7, ETV3L (Homo sapiens, UniProt Q6ZN32 1-361); conditions: protein: recombinant; tags: N-terminal GST; dsDNA, one strand shown
# T7 sequence: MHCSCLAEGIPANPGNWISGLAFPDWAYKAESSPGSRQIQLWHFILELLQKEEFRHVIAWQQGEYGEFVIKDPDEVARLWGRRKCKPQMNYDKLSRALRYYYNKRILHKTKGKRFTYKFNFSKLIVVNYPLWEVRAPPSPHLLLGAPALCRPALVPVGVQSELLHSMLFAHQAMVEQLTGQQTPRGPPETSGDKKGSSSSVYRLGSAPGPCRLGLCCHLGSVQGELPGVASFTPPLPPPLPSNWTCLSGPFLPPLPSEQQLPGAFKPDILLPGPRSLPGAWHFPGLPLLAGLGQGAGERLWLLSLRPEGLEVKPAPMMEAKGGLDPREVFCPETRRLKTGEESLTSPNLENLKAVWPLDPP
# How it was run: as §1
# ETS2 = biological target: T8, ETS2 (Homo sapiens, UniProt P15036 1-469); conditions: protein: recombinant; tags: N-terminal GST; dsDNA, one strand shown
# T8 sequence: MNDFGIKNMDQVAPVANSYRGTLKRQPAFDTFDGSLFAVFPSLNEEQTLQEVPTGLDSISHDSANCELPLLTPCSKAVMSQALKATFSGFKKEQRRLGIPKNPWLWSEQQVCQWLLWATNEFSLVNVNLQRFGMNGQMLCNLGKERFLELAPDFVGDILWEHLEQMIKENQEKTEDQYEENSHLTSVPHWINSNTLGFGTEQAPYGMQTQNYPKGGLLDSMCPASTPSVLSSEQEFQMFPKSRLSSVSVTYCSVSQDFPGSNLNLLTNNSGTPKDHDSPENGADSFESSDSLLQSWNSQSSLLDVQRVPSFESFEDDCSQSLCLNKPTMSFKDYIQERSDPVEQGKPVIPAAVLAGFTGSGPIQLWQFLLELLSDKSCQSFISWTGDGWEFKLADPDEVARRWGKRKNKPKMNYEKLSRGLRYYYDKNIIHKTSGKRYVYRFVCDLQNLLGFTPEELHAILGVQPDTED
# How it was run: as §1
# SPDEF = biological target: T9, SPDEF (Homo sapiens, UniProt O95238 1-335); conditions: protein: recombinant; tags: N-terminal GST; dsDNA, one strand shown
# T9 sequence: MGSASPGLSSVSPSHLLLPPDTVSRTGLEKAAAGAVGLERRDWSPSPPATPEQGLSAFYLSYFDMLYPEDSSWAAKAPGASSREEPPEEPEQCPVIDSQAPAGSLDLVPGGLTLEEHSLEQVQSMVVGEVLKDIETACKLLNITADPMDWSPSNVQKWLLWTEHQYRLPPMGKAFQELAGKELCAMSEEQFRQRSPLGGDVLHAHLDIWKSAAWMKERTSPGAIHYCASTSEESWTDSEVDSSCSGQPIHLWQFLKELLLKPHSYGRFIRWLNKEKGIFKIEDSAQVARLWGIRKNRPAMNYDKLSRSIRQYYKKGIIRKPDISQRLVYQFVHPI
# How it was run: as §1
# ETV7 = biological target: T10, ETV7 (Homo sapiens, UniProt Q9Y603 1-341); conditions: protein: recombinant; tags: N-terminal GST; dsDNA, one strand shown
# T10 sequence: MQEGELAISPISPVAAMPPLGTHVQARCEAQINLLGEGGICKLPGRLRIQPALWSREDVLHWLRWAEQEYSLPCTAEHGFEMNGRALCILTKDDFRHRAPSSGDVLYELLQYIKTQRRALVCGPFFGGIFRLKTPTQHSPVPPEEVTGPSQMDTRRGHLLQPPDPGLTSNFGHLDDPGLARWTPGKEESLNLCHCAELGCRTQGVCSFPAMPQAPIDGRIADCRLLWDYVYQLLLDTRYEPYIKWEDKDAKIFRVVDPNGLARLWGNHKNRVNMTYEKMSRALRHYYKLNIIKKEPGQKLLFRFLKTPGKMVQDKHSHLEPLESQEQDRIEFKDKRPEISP
# How it was run: as §1
# ELF5 = biological target: T11, ELF5 (Homo sapiens, UniProt Q9UKW6-2 1-255); conditions: protein: recombinant; tags: N-terminal GST; dsDNA, one strand shown
# T11 sequence: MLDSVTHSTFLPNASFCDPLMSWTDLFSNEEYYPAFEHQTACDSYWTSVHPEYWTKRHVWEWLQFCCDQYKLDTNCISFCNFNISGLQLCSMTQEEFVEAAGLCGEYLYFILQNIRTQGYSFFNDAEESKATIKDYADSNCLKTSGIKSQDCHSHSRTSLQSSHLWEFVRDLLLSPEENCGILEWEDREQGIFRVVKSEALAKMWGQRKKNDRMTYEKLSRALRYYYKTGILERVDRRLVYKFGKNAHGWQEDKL
# How it was run: as §1
# ETV3 = biological target: T12, ETV3 (Homo sapiens, UniProt P41162-2 1-143); conditions: protein: recombinant; tags: N-terminal GST; dsDNA, one strand shown
# T12 sequence: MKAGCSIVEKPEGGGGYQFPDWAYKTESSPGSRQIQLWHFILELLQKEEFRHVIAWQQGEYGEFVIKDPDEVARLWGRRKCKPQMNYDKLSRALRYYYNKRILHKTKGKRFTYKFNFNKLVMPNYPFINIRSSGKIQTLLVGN
# How it was run: as §1
# ETV6 = ETV6 (Homo sapiens, UniProt P41212 1-452); conditions: protein: recombinant; tags: N-terminal GST; dsDNA, one strand shown
# How it was run: as §1
# ETV6, sequence (P41212 whole entry): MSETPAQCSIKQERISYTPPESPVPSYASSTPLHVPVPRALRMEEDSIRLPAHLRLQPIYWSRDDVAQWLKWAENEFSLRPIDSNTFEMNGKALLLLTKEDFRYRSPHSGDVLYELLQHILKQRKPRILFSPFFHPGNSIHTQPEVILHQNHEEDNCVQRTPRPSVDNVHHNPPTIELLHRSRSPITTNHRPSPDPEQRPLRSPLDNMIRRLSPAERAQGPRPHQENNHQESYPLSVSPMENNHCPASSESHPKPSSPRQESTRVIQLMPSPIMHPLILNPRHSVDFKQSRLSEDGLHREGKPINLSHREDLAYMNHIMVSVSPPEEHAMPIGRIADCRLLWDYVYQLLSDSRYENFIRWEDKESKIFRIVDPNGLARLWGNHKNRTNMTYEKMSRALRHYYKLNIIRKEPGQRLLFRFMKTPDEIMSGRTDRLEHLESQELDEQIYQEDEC
# ETV1, sequence (P50549 whole entry): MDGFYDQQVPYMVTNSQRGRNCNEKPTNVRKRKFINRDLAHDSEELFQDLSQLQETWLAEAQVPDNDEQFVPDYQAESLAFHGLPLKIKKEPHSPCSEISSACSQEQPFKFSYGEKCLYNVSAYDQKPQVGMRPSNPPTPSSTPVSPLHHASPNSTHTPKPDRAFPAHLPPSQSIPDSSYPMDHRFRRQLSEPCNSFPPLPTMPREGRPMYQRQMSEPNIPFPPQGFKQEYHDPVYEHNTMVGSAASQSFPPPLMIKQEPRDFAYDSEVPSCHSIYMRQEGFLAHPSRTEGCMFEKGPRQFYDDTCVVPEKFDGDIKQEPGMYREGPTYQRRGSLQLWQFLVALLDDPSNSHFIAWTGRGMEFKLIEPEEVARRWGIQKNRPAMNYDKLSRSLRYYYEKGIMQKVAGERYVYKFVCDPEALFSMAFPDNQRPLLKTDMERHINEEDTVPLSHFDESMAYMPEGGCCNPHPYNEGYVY
# HSF1, sequence (Q00613 whole entry): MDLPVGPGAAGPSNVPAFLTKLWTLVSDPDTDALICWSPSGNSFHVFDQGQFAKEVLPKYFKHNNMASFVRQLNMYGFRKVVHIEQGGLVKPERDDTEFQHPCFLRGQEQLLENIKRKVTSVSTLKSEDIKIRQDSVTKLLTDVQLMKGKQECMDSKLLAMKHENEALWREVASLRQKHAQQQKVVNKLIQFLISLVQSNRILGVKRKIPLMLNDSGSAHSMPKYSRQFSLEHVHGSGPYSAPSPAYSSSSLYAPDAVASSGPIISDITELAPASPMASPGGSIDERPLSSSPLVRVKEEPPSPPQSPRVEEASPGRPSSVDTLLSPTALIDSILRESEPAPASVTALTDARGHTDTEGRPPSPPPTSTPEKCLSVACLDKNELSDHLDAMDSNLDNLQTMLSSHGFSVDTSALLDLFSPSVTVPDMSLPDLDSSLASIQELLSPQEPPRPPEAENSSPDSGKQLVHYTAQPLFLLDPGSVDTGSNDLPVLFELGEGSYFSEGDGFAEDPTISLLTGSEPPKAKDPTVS
# ETV5, sequence (P41161 whole entry): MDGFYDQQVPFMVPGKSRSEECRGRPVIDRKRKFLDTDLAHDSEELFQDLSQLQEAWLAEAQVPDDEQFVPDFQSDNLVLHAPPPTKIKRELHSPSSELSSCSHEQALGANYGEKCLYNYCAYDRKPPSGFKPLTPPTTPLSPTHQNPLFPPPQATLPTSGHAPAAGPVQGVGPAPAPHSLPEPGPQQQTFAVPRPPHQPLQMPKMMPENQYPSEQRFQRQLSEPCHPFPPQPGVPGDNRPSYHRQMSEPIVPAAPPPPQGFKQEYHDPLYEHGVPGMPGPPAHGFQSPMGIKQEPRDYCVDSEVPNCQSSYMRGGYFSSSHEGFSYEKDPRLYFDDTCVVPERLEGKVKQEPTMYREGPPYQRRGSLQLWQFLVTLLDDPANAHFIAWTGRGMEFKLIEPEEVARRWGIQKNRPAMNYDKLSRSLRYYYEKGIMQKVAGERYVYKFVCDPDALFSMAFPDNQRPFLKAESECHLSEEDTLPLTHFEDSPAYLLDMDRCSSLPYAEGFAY
# ELF4, sequence (Q99607 whole entry): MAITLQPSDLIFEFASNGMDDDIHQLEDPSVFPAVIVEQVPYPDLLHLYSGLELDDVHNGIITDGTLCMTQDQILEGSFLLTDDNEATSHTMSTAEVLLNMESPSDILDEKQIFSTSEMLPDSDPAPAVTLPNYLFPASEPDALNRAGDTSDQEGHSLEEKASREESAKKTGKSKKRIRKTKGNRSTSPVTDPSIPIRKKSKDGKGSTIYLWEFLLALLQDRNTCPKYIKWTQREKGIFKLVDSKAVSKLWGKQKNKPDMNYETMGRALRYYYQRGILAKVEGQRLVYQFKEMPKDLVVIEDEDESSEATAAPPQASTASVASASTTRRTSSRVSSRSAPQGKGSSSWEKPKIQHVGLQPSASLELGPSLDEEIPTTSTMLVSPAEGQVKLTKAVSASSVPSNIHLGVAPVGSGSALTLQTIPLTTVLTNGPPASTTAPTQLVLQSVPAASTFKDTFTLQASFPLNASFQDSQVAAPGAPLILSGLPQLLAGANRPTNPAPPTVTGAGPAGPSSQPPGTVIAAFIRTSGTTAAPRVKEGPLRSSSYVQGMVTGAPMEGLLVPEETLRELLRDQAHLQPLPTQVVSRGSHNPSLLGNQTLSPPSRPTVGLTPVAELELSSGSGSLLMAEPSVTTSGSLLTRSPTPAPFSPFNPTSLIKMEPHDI
# CRX, sequence (O43186 whole entry): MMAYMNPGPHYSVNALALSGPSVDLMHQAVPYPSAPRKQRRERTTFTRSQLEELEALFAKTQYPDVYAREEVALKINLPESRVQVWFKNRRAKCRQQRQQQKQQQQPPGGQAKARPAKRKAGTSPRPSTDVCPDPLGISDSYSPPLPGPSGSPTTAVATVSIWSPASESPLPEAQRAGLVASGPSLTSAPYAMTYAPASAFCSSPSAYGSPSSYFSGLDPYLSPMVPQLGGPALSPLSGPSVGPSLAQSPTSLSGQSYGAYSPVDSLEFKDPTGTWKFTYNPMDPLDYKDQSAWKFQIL
sequence,measurement,setting,value
AATTGC,binding signal,FEV,"1.39 fold enrichment (6-mer frequency, TF over GST control)"
same,binding signal,ETV5,"1.43 fold enrichment (6-mer frequency, TF over GST control)"
same,binding signal,HSF1,"1.24 fold enrichment (6-mer frequency, TF over GST control)"
same,binding signal,SPIC,"1.2 fold enrichment (6-mer frequency, TF over GST control)"
same,binding signal,ELF4,"1.36 fold enrichment (6-mer frequency, TF over GST control)"
same,binding signal,ELK4,"1.29 fold enrichment (6-mer frequency, TF over GST control)"
same,binding signal,ETV2,"1.44 fold enrichment (6-mer frequency, TF over GST control)"
same,binding signal,ELF3,"1.5 fold enrichment (6-mer frequency, TF over GST control)"
same,binding signal,CRX,"1.17 fold enrichment (6-mer frequency, TF over GST control)"
same,binding signal,ETV1,"1.35 fold enrichment (6-mer frequency, TF over GST control)"
same,binding signal,ERF,"1.43 fold enrichment (6-mer frequency, TF over GST control)"
same,binding signal,ETV3L,"1.35 fold enrichment (6-mer frequency, TF over GST control)"
same,binding signal,ETS2,"1.37 fold enrichment (6-mer frequency, TF over GST control)"
same,binding signal,SPDEF,"1.27 fold enrichment (6-mer frequency, TF over GST control)"
same,binding signal,ETV7,"1.38 fold enrichment (6-mer frequency, TF over GST control)"
same,binding signal,ELF5,"1.38 fold enrichment (6-mer frequency, TF over GST control)"
same,binding signal,ETV3,"1.35 fold enrichment (6-mer frequency, TF over GST control)"
same,binding signal,ETV6,"1.43 fold enrichment (6-mer frequency, TF over GST control)"
